Results filed as inconclusive are left out.
Assay: qHTS Assay for Lipid Storage Modulators (AID 1519)
Conditions: Drosophila S3 cells, BODIPY lipid droplet/cell ratio, laser cytometry; measured here: cell count channel max response; cells loaded with oleic acid
Summary of the method: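 Cells seeded at 5,000 per well were treated with compounds over a concentration series and loaded with oleic acid (400 uM, as added). Lipid droplet fluorescence (488 nm excitation, 500-530 nm channel) was read by laser-scanning cytometry and normalized to 20 uM Triacsin C.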
Work on `NC(=O)N1c2ccccc2CC(=O)c2ccccc21` yielded a max response of 10.2%. Compound `COc1ccc2c(c1)c(CC(=O)OCC(=O)O)c(C)n2C(=O)c1ccc(Cl)cc1` has a max response of 9.96%. `CN1CCCC(n2nc(Cc3ccc(Cl)cc3)c3ccccc3c2=O)CC1` (configuration not stated) showed a max response of -4.14%. For `NCCCC(O)(P(=O)(O)O)P(=O)(O)O`, the max response was -1.05%. `Nc1[nH]c(=O)ncc1F` showed a max response of 2.68%. Compound `Clc1ccccc1CN1CCc2sccc2C1` has a max response of -21%. `CNS(=O)(=O)Cc1ccc2[nH]cc(CCN(C)C)c2c1` gave a max response of 40%. With `COC(=O)Nc1nc2ccc(C(=O)c3ccccc3)cc2[nH]1` the max response was -1.6%. Work on `S=P(N1CC1)(N1CC1)N1CC1` yielded a max response of 5.1%. Work on `C1CCC(C(CC2CCCCN2)C2CCCCC2)CC1` (configuration not stated) yielded a max response of -15.8%. For `CCN1CCCC1CNC(=O)c1cc(S(N)(=O)=O)ccc1OC` (configuration not stated), the max response was 2.98%. Work on `O=c1oc2c(O)c(O)cc3c(=O)oc4c(O)c(O)cc1c4c23` yielded a max response of 18.5%. `Oc1c(Cl)cc(Cl)c2cccnc12` gave a max response of -11.5%. Work on `CC1=C(C(=O)O)N2C(=O)[C@@H](NC(=O)C(N)c3ccccc3)[C@H]2SC1` (some centres not stated) yielded a max response of -18.2%. With `COC(=O)Nc1nc2ccc(S(=O)c3ccccc3)cc2[nH]1` (configuration not stated) the max response was 14.2%. Compound `CC(=O)CC(c1ccccc1)c1c(O)c2ccccc2oc1=O` (configuration not stated) has a max response of 10.6%. For `CCOC(=O)c1ccc(OC(=O)CCCCCN=C(N)N)cc1`, the max response was -14.4%. `OC(Cn1cncn1)(Cn1cncn1)c1ccc(F)cc1F` showed a max response of 12.6%. Compound `CCCOc1ccc(C(=O)OCCN(CC)CC)cc1N` has a max response of 10.6%. `COc1ccc(C(=O)CC(=O)c2ccc(C(C)(C)C)cc2)cc1` gave a max response of -16.9%. In the case of `O=S(=O)(c1cccc2cnccc12)N1CCCNCC1`, the max response is reported as 9.76%. For `COC(=O)Nc1nc2ccc(Sc3ccccc3)cc2[nH]1`, the max response was -3.56%.
